# Screening results deposited in PubChem BioAssay by National Center for Advancing Translational Sciences (NCATS).
# ERK AVP inh – qHTS Assay for Inhibitors of the ERK Signaling Pathway using a Homogeneous Screening Assay | HEK293-V1b, vasopressin-stimulated pERK AlphaScreen | Potency, µM (top dose mostly 57.5 µM), for inactives: at the top dose activity, negative = inhibition, usual class: inhibitors | hit rate 0.99% among 72,000 | AID 995, 2007; further: nearly all actives have a fitted effect of over 55% in size
#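 HEK293 cells stably expressing V1b receptor, seeded overnight in 1% FBS, were treated with compounds for 30 min at 37C, then stimulated 5 min with 25 nM vasopressin; phospho-ERK read by AlphaScreen SureFire after lysis.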
# HADH2 inh – qHTS Assay for Inhibitors of HADH2 (Hydroxyacyl-Coenzyme A Dehydrogenase, Type II); 3-hydroxyacyl-CoA dehydrogenase type-2 (Homo sapiens), Q99714; recombinant HADH2, NADH fluorescence, beta-hydroxybutyryl-CoA; Potency, µM (top dose mostly 57.1 µM), for the others: at the highest dose activity change, negative = inhibition, usual class: inhibitors; hit rate 3.4% among 73,000; further: nearly all actives have a fitted effect of over 60% in size
#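 NADH fluorescence (ex 360/em 450 nm) read every 30 s for 4 min; activity taken as last-minus-first time point difference. Enzyme 20 nM, NAD+ 1 mM, beta-hydroxybutyryl-CoA 90 uM, pH 9.0 Tris buffer.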
# Bst PK mod – Pyruvate Kinase. purified pyruvate kinase, luminescence ATP production; ribose 5-phosphate activator present at AC10. Potency, µM. hit rate 1.2% among 51,000. AID 361, 2006; in the data active means potency below about 11 µM; inconclusive means mostly about 12 µM to 25 µM;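 the screen sought inhibitors and activators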;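 further: scaled between full activation by ribose 5 phosphate and full inhibition by luteolin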
# 15-hLO inh – qHTS Assay for Inhibitors of 15-hLO (15-human lipoxygenase) | Polyunsaturated fatty acid lipoxygenase ALOX15 (Homo sapiens), P16050 | purified 15hLO-1, xylenol orange hydroperoxide absorbance | Potency, µM (top dose mostly 57.1 µM), for inactives: top-dose activity change, negative = inhibition, actives largely listed as inhibitors | hit rate 1.4% among 74,000; further: nearly all actives have a fitted effect of over 55% in size
#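 Inhibition is scored from a chromogenic endpoint. After 15 min enzyme-compound contact, arachidonic acid (50 uM final) reacts 6 min with 40 nM 15hLO-1 at room temperature, then Fe-XO reagent is added for 30 min and absorbance ratio recorded.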
# HSD17B inhib – qHTS Assay for Inhibitors of HSD17B4, hydroxysteroid (17-beta) dehydrogenase 4 | recombinant HSD17B10, NADH fluorescence kinetic | Potency, µM (highest dose often 57.1 µM), inactives show at the highest dose activity change, negative = inhibition, actives largely listed as inhibitors | hit rate 7.6% among 75,000 | 3-hydroxyacyl-CoA dehydrogenase type-2 (Homo sapiens), Q99714;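 further: the protocol describes HADH2 (HSD17B10) and not the HSD17B4 of the title; nearly all actives have a fitted effect of over 70% in size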
#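 Activity followed as NADH fluorescence increase (ex 360, em 450 nm) every 30 seconds for 4 min, using final 90 uM beta-hydroxybutyryl CoA and 1 mM NAD+. Recombinant His-tagged enzyme, 20 nM, pH 9.0 Tris buffer, 15 min compound preincubation.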
# Luciferase inh – qHTS Assay for Inhibitors of Firefly Luciferase. hit rate 2.2% among 72,000. Potency, µM (series often up to 57.1 µM), for the others: at the top dose activity change, negative = inhibition, most hits filed as inhibitors. purified firefly luciferase, luminescence, 8 min; further: nearly all actives have a fitted effect of over 40% in size
# Target sequence (P08659 whole entry, looked up): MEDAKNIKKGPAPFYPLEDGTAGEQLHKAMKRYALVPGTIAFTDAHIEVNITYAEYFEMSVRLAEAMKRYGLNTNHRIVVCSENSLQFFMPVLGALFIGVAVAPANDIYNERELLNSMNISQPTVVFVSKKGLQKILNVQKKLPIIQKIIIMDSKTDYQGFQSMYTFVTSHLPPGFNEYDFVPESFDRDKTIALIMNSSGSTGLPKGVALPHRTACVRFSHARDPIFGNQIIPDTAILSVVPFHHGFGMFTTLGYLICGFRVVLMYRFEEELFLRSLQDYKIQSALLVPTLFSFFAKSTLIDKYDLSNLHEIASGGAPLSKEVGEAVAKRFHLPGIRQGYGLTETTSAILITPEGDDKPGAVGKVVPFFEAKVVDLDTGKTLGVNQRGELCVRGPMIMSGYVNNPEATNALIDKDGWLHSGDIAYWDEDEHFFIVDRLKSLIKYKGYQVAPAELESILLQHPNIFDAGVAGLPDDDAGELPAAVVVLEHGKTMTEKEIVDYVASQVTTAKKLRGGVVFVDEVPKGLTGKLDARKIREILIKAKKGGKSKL
#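 Here, luciferase activity is measured as luminescence following an 8 min room-temperature reaction at 10 uM ATP, pH 7.2. Every library sample is titrated.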
# Numbers without * were called inactive; i = inactive; ? = inconclusive; . = no result shown; [ ] = remark or other dose. In the library only some 11% were active in any assay of this set; here they are far more common. Unless noted, the call rests on the fitted dose curve; in most records, active means well fitted curve in the direction sought with a large enough effect; inconclusive means small, poorly fitted or top-dose-only effect, or another doubt; inactive means no such curve, though single readings can be large; an effect the other way counts as inactive or inconclusive. Unless noted, on the % scale 0 is the no-effect control and ±100 the full control effect; potency means the concentration at half of the fitted maximal effect.
SMILES,ERK AVP inh,HADH2 inh,Bst PK mod,15-hLO inh,HSD17B inhib,Luciferase inh
CCOC(=O)N/N=C1/C[C@@H](O)[C@@H](O)[C@@H]2[C@@H]3C(=O)N(C(C)(C)C)C(=O)[C@H]3CC[C@H]12,12.5%[11.5 µM],5.4%[11.4 µM],.,3.9%[11.4 µM],2.1%[11.4 µM],0.2%[11.4 µM]
C=C(C)C(=O)OC,15.1%,1.3%,.,-5.4%,-3.8%,.
COCCn1c(=N)c(C(=O)NCc2ccco2)cc2c(=O)n3ccccc3nc21,-21.1%,-13.1%,>57,-11.9%,20µM*,5.7%
COc1ccc(C)cc1NC(=O)c1cc2ccccc2o1,-0.2%,103.6%,>57,5.1%,5.01µM*,?
COc1ccccc1NC(=O)c1oc2ccccc2c1NC(=O)c1cc(OC)c(OC)c(OC)c1,20.7%,?,>57,-0.8%,4.0%,-6.1%
Oc1ccc(C=Nc2ccc3ncccc3c2)c(O)c1,.,.,>25.6,.,.,-9.4%[25.5 µM]
CCCCCCn1cc(C(=O)O)c(=O)c2ccccc21,.,.,>11.4,.,.,1.3%[25.5 µM]
O=C(O)c1ccc(C(=O)c2ccccc2)c(C(=O)O)c1,15.5%[11.5 µM],-7.4%[11.4 µM],.,1.3%[11.4 µM],3.8%[11.4 µM],1.3%[11.4 µM]
c1coc(-c2nnc3sc(-c4cccs4)nn23)c1,.,.,8.98*,.,.,0.4%[25.5 µM]
COCc1[nH]nc2c1C(c1sccc1C)C(C#N)=C(N)O2 (configuration not stated),.,.,>11.4,.,.,2.8%[25.5 µM]
Fc1ccc(-c2nnc3ccc(N4CCCC4)nn23)cc1,-12.8%,23.5%,.,15.0%,25.1µM*,-10.2%
Cc1ccc(C(C)(C)C)cc1,10.2%,-4.4%,.,-6.3%,3.0%,.
CN(C)C(=O)CCc1nc(-c2ccc(C(C)(C)C)cc2)no1,-9.6%,-8.6%,>57,11.5%,-4.4%,1.8%
CCOc1ccc(NC(=O)c2ccccc2OC)cc1,?,-4.8%,i,-28.1%,-19.8%,3.16µM*
COc1ccc2[nH]cc(CCNc3cc(-c4ccc5c(c4)OCO5)ncn3)c2c1,?,-11.9%,.,12.6µM*,?,-2.3%[2.29 µM]
O=c1c2cc(N3CCOCC3)ccc2[nH]c(=S)n1CCN1CCCC1,2.1%,?,>57,-18.9%,?,1.0%
O=C(O)c1cc(-c2cccs2)nc2cc3c(cc12)OCCO3,.,15.8µM*,.,-27.6%,25.1µM*,15.8µM*
Nc1ncnc2nc[nH]c12.Nc1ncnc2nc[nH]c12.[Cl][Pt]([Cl])([Cl])[Cl],.,3.98µM*,.,.,.,-4.4%[11.4 µM]
COC(=O)NC(/C(C(=O)OC)=C(\C)NCc1ccccc1)c1cccs1 (configuration not stated),32.2%[11.5 µM],6.5%[11.4 µM],.,?,-10.8%[11.4 µM],.
Nc1ccn([C@@H]2O[C@H](CO)[C@@H](O)[C@@H]2O)c(=O)n1,.,-3.0%,.,-2.9%,6.0%,.
Cc1cc(C(=O)NC2=NCCS2)cs1,-3.7%,-3.8%,.,-0.2%,-1.9%,15.8µM*
O=C1OC(O)C(C(Cl)Cl)=C1Cl (configuration not stated),-1.3%,2.51µM*,.,-12.1%,-4.3%,.
c1c2c(cc3sc(N4CCOCC4)nc13)OCCO2,-9.2%,-8.4%,4.45*,-10.9%,2.7%,1.58µM*
Cc1cc2ccccc2c(=O)n1CC(=O)NC1CCCCCC1,9.6%,-3.1%,>57,-22.4%,?,-0.4%
O=C(O)C[C@H](Cc1ccc2c(c1)OCO2)C(=O)O,14.3%[11.5 µM],-12.4%[11.4 µM],.,0.0%[11.4 µM],1.9%[11.4 µM],1.6%[11.4 µM]
COc1ccc(C(=O)Nc2cccc(C(=O)N3CCN(C)CC3)c2)cc1,-13.0%,-1.7%,>57,-0.8%,10.4%,-14.2%
